Reference: ChEMBL document CHEMBL3433997, “St. Jude Leishmania screening dataset” (2016)

Biological target: Glucose transporter (Leishmania mexicana) (UniProt O61059)
Experiment: ST_JUDE_LEISH: Cytotoxicity at 2uM final concentration against transgenic Leishmania Mexicana promastigotes LmGT2 that are glucose transport deficient and complemented with the L. Mexicana glucose transporter 2. Activity is measured by DNA content using SYBR green in vitro
Format: functional

Row | Compound | inhibition [%]
1 | CN(Cc1ccc(NC(=O)NC2CCN(C(=O)/C=C/c3ccc(Cl)c(Cl)c3)CC2)cc1)C1CCOCC1 | 3.44
2 | C=C(C)CSc1nc2c(c(=O)n1CCc1ccccc1)C1(CCCC1)Cc1ccccc1-2 | 5.02
3 | CN(C)c1ccc(-c2csc(C(=O)NC3CCCCN(Cc4ccc(C(C)(C)C)cc4)C3)c2)cc1 (centres undefined) | 1.96
4 | CN1CCN(c2cc(NC(=O)c3ccc(-c4ccc(C#N)cc4)cc3)ccc2Cl)CC1 | 0.17
5 | COc1ccc(NC(=O)CSc2nc(-c3ccccc3Cl)ns2)cc1OC | 2.58
6 | CCCCN(Cc1cnccc1-c1ccc(Br)cc1)c1ccc(C(O)(C(F)(F)F)C(F)(F)F)cc1 | 0
7 | CSCCC(C(=O)O)N1C(=O)c2ccccc2C1=O (centres undefined) | 0.77
8 | Cc1sc(C)c(C(F)(F)F)c1CNCCCNc1cc(=O)c2ccccc2[nH]1 | 4.27
9 | Nn1c(=O)oc2ccc(Cl)cc2c1=O | 10
10 | Cc1cc(Cl)ccc1N(Cc1ccccc1)c1ccnc(Cl)n1 | 0.11
11 | O=C(Nc1ccc(Oc2ccc(OC(F)(F)F)cc2)cc1)c1ccco1 | -0.53
12 | Cc1cnc(NCC2CCCCC2)nc1N[C@@H](CO)C(=O)Nc1ccccc1 | -0.71
13 | CN(CC(=O)Nc1cc(C(F)(F)F)ccc1-n1cncn1)Cc1nc2ccccc2s1 | 5.21
14 | C=C[C@]1(C)C[C@@H](OC(=O)c2cncn(COC)c2=O)[C@]2(C)[C@H](C)CC[C@]3(CCC(=O)[C@H]32)[C@@H](C)[C@@H]1O | 0.15
15 | COc1ccccc1N1CCN(C(C(=O)NCc2cccc(F)c2)c2ccc(C)cc2)CC1 (centres undefined) | -1.92
16 | NC1=Nc2ccc(Cl)cc2C1(O)c1ccccc1 (centres undefined) | 0.97
17 | COc1ccc(C2CCN(CCN3CCC(NC(=O)c4cccc(-c5ccncc5)c4)CC3)CC2)c(OC)c1 | 0.47
18 | COc1ccc2nccc([C@@H](O)CN3CCC(NC(=O)c4ccc(-c5ccccc5)s4)CC3)c2c1 | 4.67
19 | Cc1cc(NCCCCCCN)nc(Nc2ccc(Cl)cc2)n1 | -0.67
20 | CN1CCN(c2ccnc3ccc(NC(=O)Nc4ccc(Br)cc4)cc23)CC1 | 0.32

Row | Compound | inhibition [%]
21 | O=C(Nc1ccc(CCNCCCc2ccccc2)cc1)Nc1ccc(Cl)c(Cl)c1 | -1.86
22 | COc1cc(Cl)c(C)cc1-n1cc(C(=O)c2cc(Br)ccc2O)cc(C#N)c1=O | 0.03
23 | COc1cccc(C(=O)Nc2sc3c(c2C(N)=O)CCCC3)c1OC | 12.7
24 | CN1CCN(CC(=O)Nc2ccc(-c3csc(-c4nc5ccccc5[nH]4)c3)cc2)CC1 | -2.28
25 | Cc1ccc2[nH]c(-c3ccccc3)cc(=NN=Cc3cccnc3)c2c1 | -2.99
26 | O=C(Nc1cccc(-c2cccc(-c3nc4cc(F)ccc4[nH]3)c2)c1)c1ccncc1 | 0.2
27 | Cc1cc(Cl)ccc1OC(C)C(=O)N1CCc2ccccc21 (centres undefined) | -0.66
28 | CCCCN(Cc1cc(Cl)c(OCC)c(OC)c1)c1ccc(C(O)(C(F)(F)F)C(F)(F)F)cc1 | -2.65
29 | C=Cc1ccc(-c2c(C)[nH]c(C)c(Br)c2=O)cc1 | -0.92
30 | Cc1cc(N[C@@H](Cc2ccccc2)C(=O)NCCOc2ccccc2)nc(NCC2CCCCC2)n1 | 0.5
31 | Cc1nc(C)n(CC(=O)Nc2cccc(-c3cccc(-c4nc5cc(C(F)(F)F)ccc5[nH]4)c3)c2)n1 | 7.09
32 | COc1cc(-c2ccc(-c3cnc(N)nc3OC)[nH]2)cc(OC)c1OC | 2.7
33 | O=C(Nc1cccc(-c2cccc(-c3nc4cc(F)ccc4[nH]3)c2)c1)c1c[nH]cn1 | -1.75
34 | Cc1cccc2nc(-c3ccc(-c4ccc(CN5CCOCC5)cc4)cc3)[nH]c12 | 2.61
35 | COc1ccc(NC(=O)NC2CCN(CCCCCNC(=O)/C=C/c3ccc(Cl)c(Cl)c3)C2)c(OC)c1 (centres undefined) | 2.83
36 | CCc1c(C)nc2nc(Cc3cccc(F)c3)nn2c1N1CCN(c2ccccn2)CC1 | 9.56
37 | COc1cc(Cn2ccc3c4c(N)nc(N)nc4ccc32)cc(OC)c1OC | 73.1
38 | COc1ccc(-c2cccc(NC(=O)c3ccccc3)c2)cc1CN1CCCN(C)CC1 | 2.04
39 | CCCc1cc(Cc2cnc(N)nc2N)cc(CCC)c1OCCCCCC(=O)OCC | 2.52
